Results on 18 compounds are retold here after PubChem BioAssay (NCATS).

The nature of assay [1]: Cellular viability qHTS for adrenocortical cancer (ACC) cell line SW-13 (AID 1963989).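 Further: cells grown in serum-free medium with ITS supplement; nearly all actives have a fitted effect of over 65% in size.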 The conditions noted are these: SW-13 ACC cells viability, CellTiter-Glo, 48 h; activity (max response): stronger effect = lower value. In outline: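 Compound titrations (up to 46 uM final, in DMSO) were applied to SW-13 cells for 48 h at 37C/5% CO2. Reading used CellTiter-Glo after 20 min at room temperature; fitted curves yielded IC50 and efficacy.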
In general terms: qHTS replaces the single test concentration by a dilution series.

A short description of assay [2]: Cellular viability qHTS for adrenocortical cancer (ACC) cell line NCI-H295R (AID 1963990). Further: nearly all actives have a fitted effect of over 60% in size. In outline: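 Readout: CellTiter-Glo luminescence, 20 min RT. Exposure: 48 h, 37C/5% CO2. Cells: NCI-H295R, ITS-DMEM serum-free. Range: up to 46 uM. Analysis: 4PL fit, IC50 plus efficacy.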

Results filed as inconclusive are left out. Where a call stands in place of a potency, no number is given. Values without a mark were called inactive. Calls of active or inactive are those of the source. The call rests on the fitted dose curve; in most records, active means well fitted cell-killing curve with a large enough effect; inconclusive means small, poorly fitted or top-dose-only effect; inactive means flat fitted curve, though single readings scatter.

Turning to `Cc1ccccc1N1CCN(CCc2nnc3n2CCCC3)CC1`, in assay [1], the activity (max response) was 9.97%. In assay [2], the Potency entry is “inactive”.

For `CC1(N)CCN(c2cnc(-c3cccc(Cl)c3Cl)c(N)n2)CC1`, in assay [1], the activity (max response) was -1.73%. Besides, the Potency result in assay [2] is “inactive”.

With `CC[N+](CC)(CCNC(=O)C(=O)NCC[N+](CC)(CC)Cc1ccccc1Cl)Cc1ccccc1Cl`, the activity (max response) in assay [1] is -1.37%. In assay [2], the Potency entry is “inactive”.

In the case of `CC(C)C[C@@H]1[C@H](c2ccccc2)OC(=O)N1CCCN1CCCCCC1`, the activity (max response) in assay [1] is -14.7%. In assay [2], the Potency entry was “inactive”.

Consider `Cc1ccc(C(C)C)cc2c(C)ccc1-2`, for which the activity (max response) in assay [1] is 0.775%. The Potency entry in assay [2] is “inactive”.

For the compound `C[C@@]12CCC[C@H]1[C@@H]1CC[C@H]3C[C@@H](O)CC[C@]3(C)[C@H]1CC2`, in assay [1], the activity (max response) was -0.85%. For the same compound, the Potency result in assay [2] was “inactive”.

For `CCOCOC[C@H](C[C@H](C)C(=O)NO)NC(=O)c1ccc(Oc2ccccc2)cc1`, the activity (max response) in assay [1] was -8.03%. Moreover, in assay [2], the Potency result is “inactive”.

As for `CC[N+](C)(CC)CCOC(=O)C(O)(c1ccccc1)C1CCCCC1` (stereo unspecified), the activity (max response) in assay [1] is 7.72%. In addition, the Potency result in assay [2] was “inactive”.

On to `COc1ccc2c(c1)c(CC(=O)OC/C=C(\C)CC/C=C(\C)CCC=C(C)C)c(C)n2C(=O)c1ccc(Cl)cc1`, for which, in assay [1], the activity (max response) was 2.52%. Further, the Potency entry in assay [2] was “inactive”.

As to `COC(=O)C1=C(C)NC(C)=C(C(=O)OCCc2ccc(N3CCN(C(c4ccccc4)c4ccccc4)CC3)cc2)C1c1cccc([N+](=O)[O-])c1` (stereo unspecified), the activity (max response) in assay [1] is 7.28%. In addition, the Potency entry in assay [2] was “inactive”.

With `CC(C)Cc1ccc(C(C)C(=O)OCc2ccccn2)cc1` (stereo unspecified), the activity (max response) in assay [1] is 14%. In assay [2], the Potency result is “inactive”.

Turning to `CCOC(=O)OC(C)OC(=O)[C@@H]1N2C(=O)[C@@H](NC(=O)[C@H](N)c3ccccc3)[C@H]2SC1(C)C` (stereo partly specified), in assay [1], the activity (max response) was 4.54%. In addition, the Potency result in assay [2] is “inactive”.

For the compound `N[C@@H](Cc1cc(I)c(O)c(I)c1)C(=O)O`, the activity (max response) in assay [1] is 8.5%. For the same compound, in assay [2], the Potency result is “inactive”.

As to `CCCCC[C@H](O)/C=C/[C@H]1[C@H](O)CC(=O)[C@@H]1CCCCCCC(=O)O`, in assay [1], the activity (max response) was 1.24%. For the same compound, the Potency result in assay [2] is “inactive”.

For `CN/C(=C\[N+](=O)[O-])NCCSCc1ccc(CN(C)C)o1`, the activity (max response) in assay [1] is 0.385%. Also, in assay [2], the Potency result is “inactive”.

For the compound `Cc1ccc(/C(=C\CN2CCCC2)c2ccccn2)cc1`, the activity (max response) in assay [1] was 2.73%. In assay [2], the Potency result was “inactive”.

Take `C[N+]1(C)CCC(OC(=O)C(O)(c2ccccc2)C2CCCC2)C1` (stereo unspecified): in assay [1], the activity (max response) was 7.55%. Also, in assay [2], the Potency entry was “inactive”.

As for `COc1cc(/C=C(\C#N)C(=O)Nc2nnc(C(F)(F)F)s2)ccc1OCc1ccc(C(F)(F)F)cc1C(F)(F)F`, the activity (max response) in assay [1] is -15.8%. Also, the Potency result in assay [2] is “inactive”.
